Screens deposited in PubChem BioAssay by National Center for Advancing Translational Sciences (NCATS).
Shown are actives, neighbours in structure and some others; about 19% of the full set was active somewhere.
BCR signal inh – blocks chronic active B-cell receptor signaling. 340,000 tested, 0.05% active. ABC-DLBCL IkBa-CBG/CBR reporter, luminescence ratio, 4 h. Potency, µM (series often up to 46.1 µM), without a hit: at the top dose activity change, negative = inhibition, usual class: inhibitors; active = well fitted inhibition curve with a large enough effect in the signal ratio, with a control signal flat, not every such curve was filed as active; inconclusive = small, poorly fitted or top-dose-only effect, or effect the other way, or a change in a side signal; the % refers to the signal ratio;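 also: potency is read from the fitted curve at half-maximal effect; plate controls were basal doxycycline-induced cells for no effect and cells given 10 µM MG132 for full effect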
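Cell line TMD8 (human ABC DLBCL), stably expressing tet-inducible CBG68-IkBa fusion and CBR; IMDM/0.5% FBS; cpd up to 46 uM; dox induction, 4 h, 37C/5% CO2; dual luminescence; green/red ratio; MG132 control.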
SW480 rerep – induces DNA re-replication in SW480 colon adenocarcinoma cells. SW480 DNA re-replication, Hoechst DNA content imaging, 48 h. Potency, µM (series often up to 46.1 µM), for inactives: top-dose re-replication activation, hits mostly activators. 340,000 tested, 1.8% active. AID 624297; also: potency is read from the fitted curve at half-maximal effect; % of control where 0% means no effect; nearly all actives have a fitted effect of over 55% in size
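Per well, 250 cells were exposed to pinned compound for 48 hr. Nuclear DNA was visualised with Hoechst (40 min, 37 C) and total object intensity recorded by fluorescence scanning.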
TDP1 cell noCPT – qHTS for Inhibitors of human tyrosyl-DNA phosphodiesterase 1 (TDP1): qHTS in cells in absence of CPT | DT40 Tdp1-/- hTDP1 cells, no CPT, ATP luminescence, 48 h | Potency, µM (titrated, usually from 46.2 µM), for inactives: at the top dose activity change, negative = growth inhibition, actives largely listed as inhibitors | 420,000 tested, 15% active; also: potency is read from the fitted curve at half-maximal effect; % is scaled to controls: 0 for no effect and ±100 for the full control effect; nearly all actives have a fitted effect of over 55% in size
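Growth kinetics read by CellTiter-Glo luminescence after ≥48 hr at 37 °C. Cells: DT40 Tdp1-/- stably carrying human TDP1, 400 per well, compound exposure in the absence of CPT (DMSO vehicle).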
TDP1 cell CPT – growth inhibition of DT40 Tdp1-/-;hTDP1 cells with camptothecin (screen for TDP1 inhibitors). chicken DT40 Tdp1-/-;hTDP1 cells + 20 nM CPT, ATP luminescence, 48 h. Potency, µM (series often up to 46.2 µM), for the others: at the top dose activity change, negative = growth inhibition, hits mostly inhibitors. 420,000 tested, 12% active; also: potency is read from the fitted curve at half-maximal effect; % is scaled to controls: 0 for no effect and ±100 for the full control effect; nearly all actives have a fitted effect of over 55% in size
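Chicken DT40 Tdp1-/- cells stably complemented with human TDP1 were seeded at 400 cells/well in medium containing 20 nM camptothecin, exposed to pin-transferred compounds, and grown at 37 °C for at least 48 hr. Viability was read as ATP luminescence.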
MCF10A rerep – induces DNA re-replication in MCF 10a normal breast cells; 350,000 tested, 2.9% active; MCF 10A DNA re-replication, Hoechst nuclear intensity, 48 h; Potency, µM (doses to about 46.1 µM), inactives show at the highest dose activity, positive = re-replication, usual class: activators; also: potency is read from the fitted curve at half-maximal effect; % of control where 0% means no effect; nearly all actives have a fitted effect of over 50% in size
IL1B secr inh – blocks inflammasome-driven IL-1 beta release; AID 743279; 360,000 tested, 4.7% active; THP-1 LPS/ATP IL-1B secretion, AlphaLISA, 16 h; active compounds read low; activity change, % at 57.5 µM; in the data active = activity change below about -50%; inconclusive = mostly about -30% to -49%; also: % is scaled to controls: 0 for no effect and ±100 for the full control effect
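THP-1 cells pretreated 1 hr with compounds (up to 57.5 uM final), then stimulated with LPS (250 ng/mL final) plus ATP (1.25 mM final); secreted IL-1B measured by AlphaLISA after 16 hr, decreased signal indicating inhibition.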
Numbers without * were called inactive; ? = inconclusive; · = no result given; [ ] = dose if it differs, or a comment. Unless noted, calls follow the shape of the dose curve; as a rule, active = well fitted curve in the direction sought with a large enough effect; inconclusive = small, poorly fitted or top-dose-only effect, or another doubt; inactive = no such curve, though single readings can be large; an effect the other way counts as inactive or inconclusive.

SMILES | BCR signal inh | SW480 rerep | TDP1 cell noCPT | TDP1 cell CPT | MCF10A rerep | IL1B secr inh
CC(C)c1nc(SCC(=O)N2CCCc3ccccc32)c2c(=O)n(C)c(=O)n(C)c2n1 | 0.7% | -14.0% | 6.51µM* | 7.31µM* | 1.1% | 30.8
O=C(Cn1c(=O)oc2ccccc21)NCc1ccc(Cl)cc1 | -1.5% | · | -27.7% | -17.1% | · | ·
COC(=O)C(NC(=O)c1ccc(F)cc1)(Nc1ncc(S(=O)(=O)c2ccc([N+](=O)[O-])cc2)s1)C(F)(F)F (stereo not drawn) | ? | ? | 13µM* | 16.4µM* | ? | -3.4
CCC(C(=O)NC1CCCC1)N(Cc1ccco1)C(=O)CNS(=O)(=O)c1ccccc1 (stereo not drawn) | 6.6% | -91.8% | -16.8% | -1.8% | 1.6% | -14.4
O=C(CCCCn1c(=O)c2ccccc2n(Cc2ccccc2F)c1=O)NC1CCN(Cc2ccccc2)CC1 | 1.6% | 7.1% | 16.4µM* | ? | 0.1% | -6.3
Nc1ccc(/C=C/c2cc(Cl)nc3ccccc23)cc1 | · | · | 3.98µM* | 3.98µM* | · | ·
CCNc1ncc2nc(-c3ccc(Cl)cc3)c(=O)n(Cc3cccs3)c2n1 | · | · | -15.4% | -17.8% | · | ·
Nc1ccn([C@@H]2O[C@H](CO)[C@@H](O)C2O)c(=O)n1 (stereo partly drawn) | -8.9% | ? | 0.0411µM* | 0.0366µM* | -68.8% | 63.0
O=C(CN(C1CCCCC1)S(=O)(=O)c1ccc(Cl)cc1)NCc1cccnc1 | 1.7% | -5.4% | 16.4µM* | ? | -185.1%[0.0737 µM] | 0.0
NC(=O)c1ccc(NC(=O)COC(=O)C2CC(=O)N(Cc3ccccc3)C2)cc1 (stereo not drawn) | -5.0% | -2.4% | 17.9% | -0.5% | 1.0% | 32.9
Cn1c(SCC(=O)Nc2cccc(S(=O)(=O)NC3=NCCCCC3)c2)nnc1-c1ccncc1 | -1.4% | -20.8% | -5.2% | -7.1% | 8.2% | -3.8
COc1ccc(Cl)cc1N(C)C(=O)Cn1cnc2sc(C)c(S(=O)(=O)N3CCN(c4ncccn4)CC3)c2c1=O | · | · | ? | -25.0% | · | ·
CCOC(=O)C1(CC)Oc2ccccc2C(c2ccc(OC)cc2)=C1C(=O)OC (stereo not drawn) | -1.0% | 2.1% | 18.4µM* | ? | 11.3% | -29.1
Fc1ccccc1N1CCN(C2CCN(Cc3c[nH]c4ccccc34)CC2)CC1 | 2.3% | -2.1% | ? | 16.4µM* | -2.3% | 4.2
COc1cc(CN2CCC3(CCC(CNC(=O)c4ccco4)O3)CC2)cc(OC)c1 (stereo not drawn) | · | · | -22.3% | -1.1% | · | ·
CC(C)n1cnc2c(NCc3ccc(S(N)(=O)=O)cc3)nc(NCc3ccc(S(N)(=O)=O)cc3)nc21 | ? | -8.3% | -0.5% | 5.8% | -4.2% | 19.2
COc1ccccc1CNC(=O)C/C(C)=N/NC(=O)COc1ccc(C)cc1Br | 2.8% | -370.4% | 11.6µM* | 11.6µM* | -1.1% | 24.6
COc1cccc(-c2cc(N(C)Cc3ccco3)ncn2)c1 | · | · | -19.4% | -24.8% | · | ·
N/C(=N\OC(=O)c1ccccc1)c1ccccn1 | ? | -3.2% | -20.4% | -6.7% | -3.9% | 4.0
COc1ccc(C(=O)N=c2sc3c(C)ccc(OC)c3n2C)cc1 | 12.1% | 10.6% | 4.11µM* | 3.26µM* | 8.0% | 36.6
O=[N+]([O-])c1cccc(/C=N/NC2=NCCCCC2)c1 | ? | 10.5% | 10.1% | ? | ? | -25.4
Cc1ccccc1NC(=O)C1CCCN(c2ncnc3onc(-c4ccc(F)cc4)c23)C1 (stereo not drawn) | -4.1% | -37.1% | -29.9% | ? | -1.2% | 5.9
COc1ccc(CCN(C)C/C=C/c2ccccc2[N+](=O)[O-])cc1OC | -6.7% | 6.8% | ? | ? | -1.9% | ?
Cc1ccc(N2C(=O)CC(Nc3ccc(Cl)c(S(=O)(=O)N(C)C)c3)C2=O)c(C)c1 (stereo not drawn) | -5.3% | -5.2% | -0.8% | -15.1% | -10.7% | 44.6
Cc1ccc2[nH]c(=O)c(CN(Cc3cccnc3)Cc3nnnn3CC3CCCO3)cc2c1 (stereo not drawn) | 3.7% | 1.3% | 24.7% | -6.3% | 7.4% | -16.7
SMILES | BCR signal inh | SW480 rerep | TDP1 cell noCPT | TDP1 cell CPT | MCF10A rerep | IL1B secr inh
Nc1c(C(=O)Nc2ccc(Cl)c(C(F)(F)F)c2)sc2nc(-c3ccncc3)ccc12 | · | · | 10.3µM* | ? | · | ·
Cc1ccccc1-c1cccc([C@@H]2C[C@H]3[C@H](CON3C)CN2Cc2ccccc2)c1 | · | 9.8%[9.22 µM] | 16.4µM* | 23.1µM* | 18.4µM* | 0.0
CC1(C)Cc2c(C#N)c(SCC(=O)c3ccccc3)nc(N3CCOCC3)c2CS1 | 6.5% | ? | 16.4µM* | ? | ? | 44.0
O=S(=O)(Nc1nc(SCc2ccc(Cl)cc2)n[nH]1)c1ccc(F)cc1 | ? | 2.0% | ? | ? | 10.4% | -59.2*
COC(=O)c1ccccc1-c1cc(C)cc2c1OC(CNC(=O)c1cc(C)n(C)n1)C2 (stereo not drawn) | · | · | ? | 8.1%[9.04 µM] | · | ·
CCOc1ccc(S(=O)(=O)Nc2ccccn2)c2ccccc12 | -16.4% | -7.7% | -4.9% | -2.2% | 2.2% | 15.1
COC(=O)[C@H]1C[C@@]2(O)CN(S(=O)(=O)c3ccc(C)cc3)C[C@@]2(OC(=O)NC2CCCC2)C[C@H]1C(=O)OC | · | · | -9.7% | -13.9% | · | 22.1
COc1ccc(C2Nc3ccc(NC(=O)CO)cc3C(=O)N2Cc2cccc(Cl)c2)cc1COc1ccc(NC(C)=O)cc1 (stereo not drawn) | · | · | 11.2µM* | ? | · | ·
C/C(=N\O)c1ccc(Cl)c(Cl)c1 | -7.2% | -0.5% | 8.9% | 5.3% | -5.2% | 20.8
CCCCS(=O)(=O)N[C@@H](Cc1ccc(OCCCCC2CCNCC2)cc1)C(=O)O | · | · | -2.6% | 3.4% | · | ·
Cc1ccc(N2CCN(S(=O)(=O)c3ccc4c(c3)oc(=O)n4C)CC2C)cc1 (stereo not drawn) | 3.1% | ? | -8.7% | ? | -0.7% | 12.7
Cc1cccc(NC(=O)Cn2nnc(C(=O)Nc3ccccc3Br)c2N)c1C | · | · | -14.1% | -14.6% | · | ·
CN(C)CCn1c2ccccc2c2nc3ccc([N+](=O)[O-])cc3cc21 | 20.6% | ? | 2.91µM* | 2.06µM* | 13.2% | ·
O=C(Nc1ccccc1C(=O)O)c1cccc(NC(=O)c2ccccc2Cl)c1 | -4.3% | -0.2% | ? | -21.6% | 0.2% | 3.3
COc1ccccc1C(=O)NNC(=O)c1sccc1-n1cccc1 | 0.5% | -65.8% | 2.2% | -5.2% | ? | 42.3
C=CCOc1cccc(/C=C2\C(=O)N(Cc3ccc(C)cc3)C(C)=C2C(=O)OC)c1 | -5.3% | ? | 23.1µM* | ? | 16.4µM* | -90.9*
CCc1ccc(Nc2ncccc2C#N)cc1 | 1.9% | -165.4% | -6.6% | -9.8% | 0.2% | -59.3*
NC(=O)C1CCN(C(=O)c2cc(-c3ccc(Cl)cc3)nc3ccccc23)CC1 | -9.3% | -6.3% | ? | 1.1% | 8.6% | -14.8
